Results: the supplement of paper PMC11001985
Values without a mark were called inactive.

compound: C#CCNC(=O)CCSSCCC(=O)NCCc1ccc(C=O)c(C=O)c1; assay: lysine labeling ratio R10:1 (500 µM / 50 µM probe), SILAC-ABPP in living cells; higher = lower intrinsic lysine reactivity toward the probe, active = 2 or less; conditions: HeLa; probe concentrations 500 vs 50 µM
Method in brief: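 Living SILAC light and heavy HeLa cells in PBS at room temperature were treated with an alkyne-tagged, disulfide-linked lysine probe at 50 µM or 500 µM, with forward and reverse label swaps. The mixed lysates were clicked to biotin-azide, digested with trypsin, captured on neutravidin, released with DTT, alkylated and run by LC-MS/MS on a TIMS-TOF Pro. R for each lysine is the filtered median high-probe/low-probe MS1 peptide ratio, taken again as the median over forward and reverse replicates. Any value above 20 is set to 20.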

UniProt P05787, sequence (P05787 whole entry): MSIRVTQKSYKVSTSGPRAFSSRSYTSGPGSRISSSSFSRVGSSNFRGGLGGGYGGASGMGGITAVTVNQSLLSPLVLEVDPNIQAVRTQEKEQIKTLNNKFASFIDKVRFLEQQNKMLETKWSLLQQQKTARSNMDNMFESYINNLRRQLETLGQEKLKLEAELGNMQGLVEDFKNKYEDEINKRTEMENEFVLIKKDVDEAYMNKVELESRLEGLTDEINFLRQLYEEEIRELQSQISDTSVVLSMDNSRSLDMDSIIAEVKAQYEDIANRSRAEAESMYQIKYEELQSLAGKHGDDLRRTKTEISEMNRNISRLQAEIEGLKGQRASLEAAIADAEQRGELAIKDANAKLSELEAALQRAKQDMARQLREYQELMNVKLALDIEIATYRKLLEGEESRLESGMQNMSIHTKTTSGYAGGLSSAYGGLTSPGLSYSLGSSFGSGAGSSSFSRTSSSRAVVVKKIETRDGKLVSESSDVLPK
UniProt P11142, sequence (P11142 whole entry, looked up): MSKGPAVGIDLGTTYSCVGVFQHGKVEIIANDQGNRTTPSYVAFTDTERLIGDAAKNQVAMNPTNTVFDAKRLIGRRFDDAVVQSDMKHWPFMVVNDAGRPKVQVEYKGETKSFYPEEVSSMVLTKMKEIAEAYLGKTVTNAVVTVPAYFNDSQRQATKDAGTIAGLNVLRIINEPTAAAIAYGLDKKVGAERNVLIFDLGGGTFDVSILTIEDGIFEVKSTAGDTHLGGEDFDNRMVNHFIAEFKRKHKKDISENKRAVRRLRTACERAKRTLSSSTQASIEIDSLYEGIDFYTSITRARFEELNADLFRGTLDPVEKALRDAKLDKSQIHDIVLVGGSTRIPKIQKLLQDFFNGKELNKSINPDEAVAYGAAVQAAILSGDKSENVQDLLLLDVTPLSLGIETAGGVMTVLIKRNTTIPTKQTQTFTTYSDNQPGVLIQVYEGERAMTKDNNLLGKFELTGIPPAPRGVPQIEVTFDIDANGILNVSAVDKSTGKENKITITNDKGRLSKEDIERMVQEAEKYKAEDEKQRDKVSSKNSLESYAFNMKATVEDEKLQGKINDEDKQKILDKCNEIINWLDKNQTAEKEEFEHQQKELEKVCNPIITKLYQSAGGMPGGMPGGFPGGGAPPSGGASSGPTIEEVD
UniProt Q01082, sequence (Q01082 whole entry): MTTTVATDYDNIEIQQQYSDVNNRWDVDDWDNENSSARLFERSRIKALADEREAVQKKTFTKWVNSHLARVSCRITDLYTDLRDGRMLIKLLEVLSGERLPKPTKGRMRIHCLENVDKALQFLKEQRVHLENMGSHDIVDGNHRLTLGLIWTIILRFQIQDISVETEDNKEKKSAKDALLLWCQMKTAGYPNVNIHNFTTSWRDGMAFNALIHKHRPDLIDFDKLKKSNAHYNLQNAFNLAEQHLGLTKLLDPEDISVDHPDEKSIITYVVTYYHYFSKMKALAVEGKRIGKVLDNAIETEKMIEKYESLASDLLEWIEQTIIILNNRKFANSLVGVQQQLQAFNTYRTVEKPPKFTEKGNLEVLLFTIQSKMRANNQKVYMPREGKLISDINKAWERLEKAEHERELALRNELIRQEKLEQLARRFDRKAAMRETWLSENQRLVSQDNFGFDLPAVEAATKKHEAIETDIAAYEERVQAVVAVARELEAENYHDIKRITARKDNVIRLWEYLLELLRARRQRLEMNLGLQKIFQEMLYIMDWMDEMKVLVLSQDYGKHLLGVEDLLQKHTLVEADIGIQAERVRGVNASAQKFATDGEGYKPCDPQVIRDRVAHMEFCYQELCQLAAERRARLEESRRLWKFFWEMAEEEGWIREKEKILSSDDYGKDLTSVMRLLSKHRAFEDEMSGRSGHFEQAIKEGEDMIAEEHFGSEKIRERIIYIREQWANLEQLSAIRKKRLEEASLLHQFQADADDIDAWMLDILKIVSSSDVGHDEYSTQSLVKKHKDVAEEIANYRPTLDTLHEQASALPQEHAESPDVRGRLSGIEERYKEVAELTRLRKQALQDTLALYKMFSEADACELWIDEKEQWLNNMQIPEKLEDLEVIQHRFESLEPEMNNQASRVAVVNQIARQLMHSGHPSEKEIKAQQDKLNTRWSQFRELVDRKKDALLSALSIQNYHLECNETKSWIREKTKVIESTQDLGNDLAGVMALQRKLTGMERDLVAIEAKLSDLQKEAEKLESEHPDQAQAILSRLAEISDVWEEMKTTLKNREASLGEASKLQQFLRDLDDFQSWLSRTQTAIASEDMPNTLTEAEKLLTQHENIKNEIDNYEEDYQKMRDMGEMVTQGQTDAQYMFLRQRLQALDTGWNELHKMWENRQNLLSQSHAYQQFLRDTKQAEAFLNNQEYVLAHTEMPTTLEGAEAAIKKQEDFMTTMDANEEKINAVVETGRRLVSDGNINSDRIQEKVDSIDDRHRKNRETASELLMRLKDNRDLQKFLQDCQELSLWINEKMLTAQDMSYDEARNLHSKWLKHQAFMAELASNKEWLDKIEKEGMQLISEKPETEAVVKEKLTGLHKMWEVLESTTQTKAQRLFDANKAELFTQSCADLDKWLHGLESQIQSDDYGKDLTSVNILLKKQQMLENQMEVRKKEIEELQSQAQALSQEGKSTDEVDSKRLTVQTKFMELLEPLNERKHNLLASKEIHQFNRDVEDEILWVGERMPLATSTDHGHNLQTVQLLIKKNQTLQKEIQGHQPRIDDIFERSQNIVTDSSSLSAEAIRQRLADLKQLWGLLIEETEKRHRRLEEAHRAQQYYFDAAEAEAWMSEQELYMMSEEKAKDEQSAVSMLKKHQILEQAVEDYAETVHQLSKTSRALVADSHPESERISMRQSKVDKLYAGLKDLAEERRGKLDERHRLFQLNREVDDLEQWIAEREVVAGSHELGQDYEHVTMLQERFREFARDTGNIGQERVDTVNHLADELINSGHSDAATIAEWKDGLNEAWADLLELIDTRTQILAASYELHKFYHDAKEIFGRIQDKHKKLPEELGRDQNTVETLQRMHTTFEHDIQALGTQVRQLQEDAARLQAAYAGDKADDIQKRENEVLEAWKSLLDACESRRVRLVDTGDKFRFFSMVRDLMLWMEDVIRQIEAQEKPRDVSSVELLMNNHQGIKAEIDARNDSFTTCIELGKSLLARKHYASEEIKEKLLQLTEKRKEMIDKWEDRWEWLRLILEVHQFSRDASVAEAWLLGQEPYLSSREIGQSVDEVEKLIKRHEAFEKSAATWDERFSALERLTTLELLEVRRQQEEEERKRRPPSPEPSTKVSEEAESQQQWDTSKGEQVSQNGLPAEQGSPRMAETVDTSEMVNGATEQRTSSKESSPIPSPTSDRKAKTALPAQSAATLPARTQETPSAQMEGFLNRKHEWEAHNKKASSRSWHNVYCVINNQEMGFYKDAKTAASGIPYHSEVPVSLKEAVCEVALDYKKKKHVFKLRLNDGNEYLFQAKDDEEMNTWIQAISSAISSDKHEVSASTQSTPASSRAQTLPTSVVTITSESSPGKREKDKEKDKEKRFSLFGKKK
UniProt P05556, sequence (P05556 whole entry): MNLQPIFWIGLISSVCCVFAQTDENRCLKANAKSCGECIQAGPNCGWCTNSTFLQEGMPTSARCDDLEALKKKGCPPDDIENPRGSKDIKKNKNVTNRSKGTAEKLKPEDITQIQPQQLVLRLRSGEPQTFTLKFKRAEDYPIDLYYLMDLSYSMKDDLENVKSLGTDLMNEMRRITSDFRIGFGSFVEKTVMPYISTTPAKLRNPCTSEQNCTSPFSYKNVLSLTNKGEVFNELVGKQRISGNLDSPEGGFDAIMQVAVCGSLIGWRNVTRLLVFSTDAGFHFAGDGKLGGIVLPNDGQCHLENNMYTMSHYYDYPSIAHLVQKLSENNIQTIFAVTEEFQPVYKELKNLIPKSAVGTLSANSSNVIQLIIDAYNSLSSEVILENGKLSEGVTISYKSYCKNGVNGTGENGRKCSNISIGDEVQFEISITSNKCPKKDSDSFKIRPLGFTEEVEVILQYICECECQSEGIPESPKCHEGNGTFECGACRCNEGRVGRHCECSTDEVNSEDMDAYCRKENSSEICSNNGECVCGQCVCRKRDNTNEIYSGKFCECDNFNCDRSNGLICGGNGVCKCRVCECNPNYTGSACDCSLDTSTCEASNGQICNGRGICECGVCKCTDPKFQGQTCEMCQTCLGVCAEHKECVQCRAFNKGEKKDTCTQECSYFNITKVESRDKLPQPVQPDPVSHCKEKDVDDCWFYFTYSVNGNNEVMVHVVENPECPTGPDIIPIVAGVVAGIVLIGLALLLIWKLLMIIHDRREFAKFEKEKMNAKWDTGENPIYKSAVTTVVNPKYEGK
UniProt P14868, sequence (P14868 whole entry): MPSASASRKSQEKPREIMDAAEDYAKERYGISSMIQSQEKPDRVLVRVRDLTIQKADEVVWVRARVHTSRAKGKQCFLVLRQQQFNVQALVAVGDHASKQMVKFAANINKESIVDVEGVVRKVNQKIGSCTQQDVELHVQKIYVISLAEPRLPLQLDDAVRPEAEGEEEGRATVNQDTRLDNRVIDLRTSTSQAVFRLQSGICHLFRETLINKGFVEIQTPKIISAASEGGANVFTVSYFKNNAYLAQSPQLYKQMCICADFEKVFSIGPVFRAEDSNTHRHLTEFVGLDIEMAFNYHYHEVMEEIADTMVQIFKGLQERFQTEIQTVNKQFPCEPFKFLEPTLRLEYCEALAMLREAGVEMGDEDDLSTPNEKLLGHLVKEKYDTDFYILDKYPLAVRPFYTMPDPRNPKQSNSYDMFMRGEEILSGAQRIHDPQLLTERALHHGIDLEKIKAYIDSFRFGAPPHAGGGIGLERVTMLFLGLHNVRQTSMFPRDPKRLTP
UniProt Q99623, sequence (Q99623 whole entry): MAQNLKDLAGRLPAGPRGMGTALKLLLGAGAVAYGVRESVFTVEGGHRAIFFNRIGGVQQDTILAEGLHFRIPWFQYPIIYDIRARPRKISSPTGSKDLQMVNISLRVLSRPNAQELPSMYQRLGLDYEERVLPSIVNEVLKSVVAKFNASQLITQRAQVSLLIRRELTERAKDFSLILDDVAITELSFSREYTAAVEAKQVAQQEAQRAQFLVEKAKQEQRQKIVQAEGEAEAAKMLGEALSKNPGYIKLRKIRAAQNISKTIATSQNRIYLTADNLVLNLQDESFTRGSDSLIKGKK

| Target | lysine labeling ratio R10:1 |
| --- | --- |
| FRAS1 (lysine site: K211) (UniProt Q86XX4) | 1.36 (active) |
| SPTBN1 (lysine site: K1021) (UniProt Q01082) | 6.62 |
| UniProt P62316 (lysine site: K118) | 6.15 |
| UniProt O15354 (lysine site: K405) | 1.9 (active) |
| TKT (lysine site: K538) (UniProt P29401) | 1.86 (active) |
| EHD2 (lysine site: K220) (UniProt Q9NZN4) | 2.14 |
| FAT4 (lysine site: K2570) (UniProt Q6V0I7) | 3.02 |
| COL5A1 (lysine site: K69) (UniProt P20908) | 2.04 |
| CDH2 (lysine site: K189) (UniProt P19022) | 4.45 |
| ANKH (lysine site: K127) (UniProt Q9HCJ1) | 0.684 (active) |
| UniProt Q99623 (lysine site: K147) | 3.43 |
| UniProt Q9NP84 (lysine site: K48) | 4.2 |
| RPL22 (lysine site: K80) (UniProt P35268) | 2.72 |
| FLNA (lysine site: K916) (UniProt P21333) | 1.76 (active) |
| DARS (lysine site: K40) (UniProt P14868) | 2.54 |
| ECH1 (lysine site: K83) (UniProt Q13011) | 1.59 (active) |
| EDIL3 (lysine site: K235) (UniProt O43854) | 7.28 |
| ITGB1 (lysine site: K238) (UniProt P05556) | 1.34 (active) |
| UniProt P05787 (lysine site: K465) | 5.11 |
| DYNC1H1 (lysine site: K371) (UniProt Q14204) | 1.14 (active) |

| Target | lysine labeling ratio R10:1 |
| --- | --- |
| ENO1 (lysine site: K256) (UniProt P06733) | 1.87 (active) |
| GAPDH (lysine site: K117) (UniProt P04406) | 3.17 |
| CCT5 (lysine site: K514) (UniProt P48643) | 2.42 |
| ITGAV (lysine site: K889) (UniProt P06756) | 1.08 (active) |
| MSLN (lysine site: K299) (UniProt Q13421) | 3.1 |
| HSP90B1 (lysine site: K547) (UniProt P14625) | 3.04 |
| PTPRF (lysine site: K61) (UniProt P10586) | 1.48 (active) |
| LPL (lysine site: K265) (UniProt P06858) | 1.86 (active) |
| MSN (lysine site: K400) (UniProt P26038) | 3.75 |
| AXL (lysine site: K211) (UniProt P30530) | 2.55 |
| GALNT2 (lysine site: K363) (UniProt Q10471) | 3.95 |
| KRT18 (lysine site: K372) (UniProt P05783) | 2.29 |
| UniProt Q9UHA4 (lysine site: K12) | 3.79 |
| HSPA8 (lysine site: K246) (UniProt P11142) | 1.78 (active) |
| UniProt P05787 (lysine site: K464) | 5.11 |
| SPTBN1 (lysine site: K1249) (UniProt Q01082) | 4.92 |
| RBMX (lysine site: K63) (UniProt P38159) | 1.66 (active) |
| SDC4 (lysine site: K105) (UniProt P31431) | 3.81 |
| UniProt P05787 (lysine site: K304) | 7.25 |
| HSPA8 (lysine site: K328) (UniProt P11142) | 3.91 |
